# From PubChem BioAssay (EPA / NIEHS)
# Results filed as inconclusive are left out. Calls of active or inactive are those of the source. How the source made its calls, unless noted: active means hit-call score of the fitted dose curve at least 0.9, where 1 is the maximum; inconclusive means response in the unintended direction; inactive means score below 0.9.
# Tests used:
# [1] = Tanguay_ZF_120hpf_PFIN_legacy: (Legacy) Oregon State University Tanguay Lab 120 Hour Post-fertilization zebrafish Assay for Pectoral Fin Malformation (AID 2283648);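 further: each larva judged yes or no for fin defect by brightfield with dead larvae skipped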
# Procedure, shortened: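 Dechorionated Tropical 5D wild-type zebrafish embryos, one per well, statically exposed from 6 to 120 hpf at 28C with 0.64% DMSO final. Pectoral fin malformation scored present/absent by brightfield at 120 hpf; not scored in dead embryos.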
# [2] = Tanguay_ZF_120hpf_CFIN_legacy: (Legacy) Oregon State University Tanguay Lab 120 Hour Post-fertilization zebrafish Assay for Caudal Fin Malformation (AID 2283649)
# Procedure, shortened: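 Binary brightfield scoring of caudal fin defects at 120 hpf after static, light-shielded exposure at 28C from 6 hpf. Tropical 5D embryos, chorion removed with pronase at 4 hpf, final DMSO 0.64%.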
# [3] = Tanguay_ZF_120hpf_PIG_legacy: (Legacy) Oregon State University Tanguay Lab 120 Hour Post-fertilization zebrafish Assay for Pigmentation Malformation (AID 2283650)
# Procedure, shortened: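 Dechorionated Tropical 5D wild-type embryos, one per well from 6 hpf, statically exposed at 28C in the dark until 120 hpf, 0.64% DMSO final. Pigmentation scored present/absent by brightfield microscopy; dead embryos not scored; fitted versus DMSO.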
# [4] = Tanguay_ZF_120hpf_SWIM_legacy: (Legacy) Oregon State University Tanguay Lab 120 Hour Post-fertilization zebrafish Assay for Swim Bladder Malformation (AID 2283654);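 further: swim bladder malformation in each larva scored yes or no under brightfield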
# Procedure, shortened: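 Dechorionated wild-type Tropical 5D zebrafish embryos, one per well from 6 hpf, were statically exposed at 28C until 120 hpf in 0.64% DMSO. Swim bladder malformation scored as present/absent by brightfield microscopy; not scored in dead larvae.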
# [5] = Tanguay_ZF_120hpf_TRUN_legacy: (Legacy) Oregon State University Tanguay Lab 120 Hour Post-fertilization zebrafish Assay for Truncated Body (AID 2283655)
# Procedure, shortened: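 Binary presence/absence of truncated body is recorded at 120 hpf by brightfield, with non-mortality endpoints skipped after death. Exposure is static from 6 hpf in sealed dark plates at 28C, using dechorionated wild-type zebrafish, 0.64% DMSO.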
# [6] = Tanguay_ZF_120hpf_NC_legacy: (Legacy) Oregon State University Tanguay Lab 120 Hour Post-fertilization zebrafish Assay for Notochord and Tail Malformation (AID 2283656)
# Procedure, shortened: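 Dechorionated 5D zebrafish, 1/well from 6 hpf; static exposure to 120 hpf, 28C, sealed, dark; final DMSO 0.64% v/v. NC scored binary (present/absent); dead embryos not scored. Fit vs DMSO baseline, gain direction.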
# [7] = read-out: xenobiotic metabolism (CYP1A1), CYP1A1 (gene 1543); assay: CLD_CYP1A1_6hr: CellzDirect (CLD) Gene Expression Assay for xenobiotic metabolism (CYP1A1) at 6 hours (AID 2283661);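 on AC50: potency for transcript induction above DMSO vehicle baseline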
# Procedure, shortened: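 Primary human hepatocytes from two donors, compound versus 0.2% DMSO vehicle. CYP1A1 mRNA measured 6 h after dosing by quantitative nuclease protection assay with chemiluminescent read-out; induction fitted relative to DMSO, cytotoxicity flagged by microscopy.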
# [8] = system: Thyroperoxidase (TPO), gene 54314; assay: CCTE_Simmons_AUR_rTPO: CCTE's Amplex UltraRed Assay for Thyroperoxidase (TPO) Inhibition, Simmons Lab (AID 2283662);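 further: potency for loss of signal meaning inhibition of peroxidase activity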
# Procedure, shortened: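 Rat thyroid microsomal TPO + 25 uM AUR in 200 mM K phosphate; cpd 5 nM–87.5 uM [final], 8 conc, 0.5% DMSO; 300 uM H2O2 starts rxn; 37C dark 30 min; endpoint FI 544/590 nm; n=3.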
# [9] = Tanguay_ZF_120hpf_TR_legacy: (Legacy) Oregon State University Tanguay Lab 120 Hour Post-fertilization zebrafish Assay for Touch Response (AID 2283667)
# Procedure, shortened: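 Tropical 5D wild-type zebrafish embryos statically exposed to 120 hpf at 28°C, sealed and dark-covered, 0.64% DMSO final; touch response scored as present/absent by brightfield microscopy at 120 hpf. Trimethyltin chloride 5 uM positive control; dead embryos not scored.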
# [10] = read-out: ABC Transporter (ABCB1), ABCB1 (gene 5243); assay: CLD_ABCB1_6hr: CellzDirect (CLD) Gene Expression Assay for ABC Transporter (ABCB1) at 6 hours (AID 2283659);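 further: hits raise ABCB1 transcript above the DMSO vehicle baseline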
# Procedure, shortened: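 Primary human hepatocytes (two donor preparations) dosed daily for two days with chemicals at multiple concentrations, 0.2% DMSO vehicle; harvested 6 h post-dose. ABCB1 mRNA induction quantified by qNPA chemiluminescence; gain-of-signal fitted versus DMSO.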
# [11] = read-out: Broad substrate specificity ATP-binding cassette transporter ABCG2 (Homo sapiens) (UniProt Q9UNQ0); assay: CLD_ABCG2_6hr: CellzDirect (CLD) Gene Expression Assay for ABC Transporter (ABCG2) at 6 hours (AID 2283660)
# Procedure, shortened: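 Primary human hepatocytes dosed daily with chemicals at multiple concentrations (0.2% DMSO vehicle), harvested 6 h after dosing. ABCG2 mRNA induction read by quantitative nuclease protection assay (qNPA) chemiluminescence; gain of signal fitted against DMSO baseline.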
# [12] = read-out: sulfotransferase (SULT2A), SULT2A1 (gene 6822); assay: CLD_SULT2A_6hr: CellzDirect (CLD) Gene Expression Assay for sulfotransferase (SULT2A) at 6 hours (AID 2283669);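 further: hits raise transcript level above the DMSO vehicle baseline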
# Procedure, shortened: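 Primary human hepatocytes from two donor preparations were dosed daily with chemicals or 0.2% DMSO and harvested at 6 h. Transcript induction read by qNPA chemiluminescence, fitted for gain of signal relative to DMSO; morphology-based cytotoxicity annotated.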
# [13] = Tanguay_ZF_120hpf_CIRC_legacy: (Legacy) Oregon State University Tanguay Lab 120 Hour Post-fertilization zebrafish Assay for Circulatory Malformation (AID 2283651)
# Procedure, shortened: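 Using wild-type Tropical 5D zebrafish, we exposed dechorionated embryos from 6 to 120 hpf in embryo medium with 0.64% DMSO. Circulatory defects were scored as present or absent; 5uM trimethyltin chloride served as positive control.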
# [14] = read-out: xenobiotic metabolism (CYP1A2), CYP1A2 (gene 1544); assay: CLD_CYP1A2_6hr: CellzDirect (CLD) Gene Expression Assay for xenobiotic metabolism (CYP1A2) at 6 hours (AID 2283663);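 on AC50: potency is for induction meaning a rise in mRNA above DMSO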
# Procedure, shortened: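 Primary human hepatocytes from two donor preparations, dosed daily with multiple concentrations in 0.2% DMSO and harvested at 6 h. CYP1A2 mRNA induction measured by chemiluminescent qNPA, gain of signal fitted against DMSO; cytotoxicity flagged morphologically.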
# [15] = CLD_ACTIN_24hr: CellzDirect (CLD) Gene Expression Assay for Baseline Control (Actin) at 24 hours (AID 2283670)
# Procedure, shortened: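 Primary human hepatocytes dosed over multiple concentrations with 0.2% DMSO vehicle; actin mRNA measured at 24 h by qNPA chemiluminescence. Background control endpoint, fitted as gain of signal versus DMSO.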
# [16] = read-out: solute carrier (SLC22A6), SLC22A6 (gene 9356); assay: LTEA_HepaRG_SLC22A6: Life Technologies and Expression Analysis (LTEA) Assay for solute carrier (SLC22A6) using HepaRG (AID 2283653; active means hit-call score of the fitted dose curve at least 0.9, where 1 is the maximum; inactive means score below 0.9); settings: mRNA level, 48 h; actives raise or lower the signal
# Procedure, shortened: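 SLC22A6 transcript was measured by TaqMan qRT-PCR, normalized to three housekeeping genes, after 48 h duplicate exposure of HepaRG cells (100 uM top, half-log steps, 0.5% DMSO); bidirectional fit against vehicle.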
# [17] = read-out: solute carrier (SLC10A1), SLC10A1 (gene 6554); assay: LTEA_HepaRG_SLC10A1: Life Technologies and Expression Analysis (LTEA) Assay for solute carrier (SLC10A1) using HepaRG (AID 2283657; active means hit-call score of the fitted dose curve at least 0.9, where 1 is the maximum; inactive means score below 0.9); settings: mRNA level, 48 h; actives raise or lower the signal
# Procedure, shortened: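 HepaRG cells (single lot) exposed 48 h in serum-free induction medium, 8-point half-log series from 100 uM top in 0.5% DMSO, duplicate. SLC10A1 mRNA by qRT-PCR normalised to ACTB, GAPDH, POLR2A; bidirectional fit versus DMSO.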
# [18] = read-out: matrix metalloproteinase-1 (MMP1), MMP1 (gene 4312); assay: LTEA_HepaRG_MMP1: Life Technologies and Expression Analysis (LTEA) Assay for matrix metalloproteinase-1 (MMP1) using HepaRG (AID 2283658; active means hit-call score of the fitted dose curve at least 0.9, where 1 is the maximum; inactive means score below 0.9); settings: mRNA level, 48 h; actives raise or lower the signal
# Procedure, shortened: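 qRT-PCR (TaqMan, Fluidigm arrays) of MMP1 transcript, normalized against three housekeeping genes and fitted in both directions relative to 0.5% DMSO vehicle. Human HepaRG cultures received duplicate 48 h exposures across 8 points, highest 100 uM with half-log steps.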
# [19] = read-out: kallikrein-3 (KLK3), KLK3 (gene 354); assay: LTEA_HepaRG_KLK3: Life Technologies and Expression Analysis (LTEA) Assay for kallikrein-3 (KLK3) using HepaRG (AID 2283652; active means hit-call score of the fitted dose curve at least 0.9, where 1 is the maximum; inactive means score below 0.9); settings: mRNA level, 48 h; actives raise or lower the signal
# Procedure, shortened: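 Differentiated human HepaRG cells in serum-free induction medium exposed 48 h in duplicate, eight-point half-log series from 100 uM in 0.5% DMSO. KLK3 mRNA by qRT-PCR, normalised to ACTB, GAPDH, POLR2A; bidirectional fit versus DMSO.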
# Broad substrate specificity ATP-binding cassette transporter ABCG2 (Homo sapiens), sequence (Q9UNQ0 whole entry, looked up): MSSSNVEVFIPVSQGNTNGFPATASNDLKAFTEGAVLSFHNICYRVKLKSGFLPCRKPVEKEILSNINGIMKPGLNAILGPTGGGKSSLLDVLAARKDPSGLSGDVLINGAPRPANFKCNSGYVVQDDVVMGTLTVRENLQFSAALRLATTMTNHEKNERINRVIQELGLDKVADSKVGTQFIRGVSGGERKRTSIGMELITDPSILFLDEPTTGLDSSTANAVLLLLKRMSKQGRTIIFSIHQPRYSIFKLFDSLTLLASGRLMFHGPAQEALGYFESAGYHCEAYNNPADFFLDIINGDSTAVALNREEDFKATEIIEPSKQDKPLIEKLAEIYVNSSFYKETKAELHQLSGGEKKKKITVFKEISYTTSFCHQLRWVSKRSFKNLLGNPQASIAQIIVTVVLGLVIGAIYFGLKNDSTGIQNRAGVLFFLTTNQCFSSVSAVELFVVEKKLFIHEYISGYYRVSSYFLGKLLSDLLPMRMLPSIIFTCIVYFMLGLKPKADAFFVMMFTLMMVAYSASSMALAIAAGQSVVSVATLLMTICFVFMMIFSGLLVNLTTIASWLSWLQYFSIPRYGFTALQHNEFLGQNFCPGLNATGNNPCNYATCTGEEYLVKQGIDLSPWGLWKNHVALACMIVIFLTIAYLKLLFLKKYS
structure (smiles),measurement,setting,value
COC(=O)NC(=S)Nc1ccccc1NC(=S)NC(=O)OC,outcome,[1],inactive
same,outcome,[2],inactive
same,outcome,[3],inactive
same,outcome,[4],inactive
same,outcome,[5],inactive
same,outcome,[6],inactive
same,AC50,[7],5.11 µM (active)
same,AC50,[8],22.2 µM (active)
same,outcome,[9],inactive
Cc1ccc(N=CN(C)C=Nc2ccc(C)cc2C)c(C)c1,outcome,[1],inactive
same,outcome,[2],inactive
same,outcome,[3],inactive
same,outcome,[4],inactive
same,outcome,[5],inactive
same,outcome,[6],inactive
same,outcome,[10],inactive
same,outcome,[11],inactive
same,outcome,[9],inactive
same,outcome,[12],inactive
COP(=S)(OC)Oc1ccc([N+](=O)[O-])c(C)c1,outcome,[1],inactive
same,outcome,[2],inactive
same,outcome,[3],inactive
same,outcome,[13],inactive
same,outcome,[4],inactive
same,outcome,[5],inactive
same,outcome,[6],inactive
same,outcome,[10],inactive
same,AC50,[8],5.57 µM (active)
same,outcome,[9],inactive
CCCCOCN(C(=O)CCl)c1c(CC)cccc1CC,outcome,[1],inactive
same,outcome,[2],inactive
same,outcome,[3],inactive
same,outcome,[5],inactive
same,outcome,[6],inactive
same,outcome,[11],inactive
same,outcome,[14],inactive
same,outcome,[9],inactive
COc1ccc(-c2ccccc2)cc1NNC(=O)OC(C)C,outcome,[2],inactive
same,outcome,[3],inactive
same,outcome,[13],inactive
same,outcome,[4],inactive
same,outcome,[5],inactive
same,outcome,[6],inactive
same,outcome,[10],inactive
same,outcome,[11],inactive
same,AC50,[8],1.84 µM (active)
same,AC50,[14],0.798 µM (active)
same,outcome,[9],inactive
same,outcome,[15],inactive
CC1(C)CCC(=Cc2ccc(Cl)cc2)C1(O)Cn1cncn1 (configuration not stated),outcome,[1],inactive
same,outcome,[2],inactive
same,outcome,[13],inactive
same,outcome,[4],inactive
same,outcome,[5],inactive
same,outcome,[6],inactive
same,outcome,[10],inactive
same,outcome,[11],inactive
same,outcome,[9],inactive
CC(C)=CC1C(C(=O)OCc2coc(Cc3ccccc3)c2)C1(C)C (configuration not stated),outcome,[1],inactive
same,outcome,[2],inactive
same,outcome,[3],inactive
same,outcome,[13],inactive
same,outcome,[4],inactive
same,outcome,[10],inactive
same,AC50,[8],26.8 µM (active)
same,outcome,[9],inactive
CCOP(=O)(OCC)Oc1nc(Cl)c(Cl)cc1Cl,outcome,[2],inactive
same,outcome,[3],inactive
same,outcome,[13],inactive
same,outcome,[4],inactive
same,outcome,[5],inactive
same,outcome,[6],inactive
same,outcome,[10],inactive
same,outcome,[11],inactive
same,AC50,[8],29 µM (active)
same,AC50,[14],5.84 µM (active)
same,outcome,[9],inactive
CC(C)NC(=O)N1CC(=O)N(c2cc(Cl)cc(Cl)c2)C1=O,outcome,[1],inactive
same,outcome,[2],inactive
same,outcome,[3],inactive
same,outcome,[13],inactive
same,outcome,[4],inactive
same,outcome,[6],inactive
same,outcome,[10],inactive
same,outcome,[11],inactive
same,AC50,[14],20 µM (active)
same,outcome,[9],inactive
CCOP(=S)(OCC)Oc1nc(Cl)n(C(C)C)n1,outcome,[2],inactive
same,outcome,[3],inactive
same,outcome,[13],inactive
same,outcome,[16],inactive
same,outcome,[4],inactive
same,AC50,[5],8.3 µM (active)
same,outcome,[6],inactive
same,AC50,[17],30.4 µM (active)
same,outcome,[18],inactive
same,outcome,[10],inactive
same,outcome,[11],inactive
same,AC50,[8],31.2 µM (active)
same,AC50,[14],2.78 µM (active)
same,outcome,[9],inactive
CCC(C)n1c(=O)[nH]c(C)c(Br)c1=O (configuration not stated),outcome,[2],inactive
same,outcome,[3],inactive
same,outcome,[13],inactive
same,outcome,[19],inactive
same,outcome,[16],inactive
same,outcome,[4],inactive
same,AC50,[17],21 µM (active)
same,outcome,[18],inactive
same,outcome,[9],inactive
same,outcome,[12],inactive
CCOc1nc(F)cc2nc(S(=O)(=O)Nc3c(Cl)cccc3Cl)nn12,outcome,[2],inactive
same,outcome,[3],inactive
same,outcome,[13],inactive
same,outcome,[4],inactive
same,outcome,[5],inactive
same,outcome,[6],inactive
same,outcome,[10],inactive
same,outcome,[11],inactive
same,outcome,[7],inactive
same,AC50,[8],26.5 µM (active)
same,outcome,[9],inactive
CCOc1cc(C(C)(C)C)ccc1C1COC(c2c(F)cccc2F)=N1 (configuration not stated),outcome,[1],inactive
same,outcome,[2],inactive
same,outcome,[4],inactive
same,outcome,[5],inactive
same,outcome,[6],inactive
same,outcome,[10],inactive
same,outcome,[11],inactive
same,outcome,[7],inactive
same,outcome,[9],inactive
COC(=O)N(C(=O)N1CO[C@@]2(C(=O)OC)Cc3cc(Cl)ccc3C2=N1)c1ccc(OC(F)(F)F)cc1,outcome,[1],inactive
same,outcome,[2],inactive
same,outcome,[3],inactive
same,outcome,[13],inactive
same,outcome,[4],inactive
same,outcome,[6],inactive
same,outcome,[10],inactive
same,AC50,[7],2.46 µM (active)
same,AC50,[14],0.449 µM (active)
same,outcome,[9],inactive
same,outcome,[12],inactive
CCNC(=O)NC(=O)C(C#N)=NOC,AC50,[1],45.6 µM (active)
same,outcome,[2],inactive
same,outcome,[13],inactive
same,AC50,[4],53.2 µM (active)
same,outcome,[5],inactive
same,outcome,[6],inactive
same,AC50,[8],41.2 µM (active)
same,outcome,[9],inactive
N#Cc1c(Cl)cccc1Cl,outcome,[1],inactive
same,outcome,[2],inactive
same,outcome,[3],inactive
same,outcome,[13],inactive
same,outcome,[4],inactive
same,outcome,[5],inactive
same,outcome,[6],inactive
same,outcome,[10],inactive
same,outcome,[9],inactive
COC(=O)c1c(C(F)F)nc(C(F)(F)F)c(C2=NCCS2)c1CC(C)C,outcome,[1],inactive
same,outcome,[2],inactive
same,outcome,[3],inactive
same,outcome,[13],inactive
same,outcome,[4],inactive
same,outcome,[5],inactive
same,outcome,[6],inactive
same,outcome,[10],inactive
